# Test results published in PMC5540273 (PLoS ONE, 2017).
# pKd: −log10 of the molar value.
# Tested on: CSNK2A2
# 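Further: kd values determined as follow-up on hits from a single-replicate KINOMEscan panel screen.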
row,SMILES,pKd
1,Fc1cc(Cl)ccc1Nc1ccnc2cc(-c3ccc(CN4CCCCC4)o3)ccc12 [GW560116],< 5.00
2,COc1ccccc1CNC(=O)c1cc(C(=O)c2ccccc2C)c[nH]1 [GSK364507],5.29
3,Nc1ncnc2[nH]c(-c3ccccc3)nc12 [AH5015],5.96
4,COc1cc2ncnc(Nc3ccc4nc(-c5ccccc5)[nH]c4c3)c2cc1OC.Cl [GW282450],< 5.00
5,Cc1cccc(-c2nc(Nc3ccc4[nH]ncc4c3)c3ccccc3n2)n1 [GW857175],7.38
6,Clc1cc(Cl)cc(Nc2ccnc(Nc3cc(Cl)cc(Cl)c3)n2)c1 [GSK175726],< 5.00

# Tested on: DDR1
row,SMILES,pKd
1,O=C(Nc1ccccc1)Nc1cccc(Oc2ccc3nccn3n2)c1,7.62
2,Cc1cccc(-c2nc(-c3ccc(S(C)(=O)=O)cc3)sc2-c2ccnc(NCCc3ccccc3)c2)c1,6.64
3,Cl.O=C(Nc1cccc(-c2nn3ncccc3c2-c2ccnc(Nc3cccnc3)n2)c1)c1c(F)cccc1F [GSK312879],6.85
4,Cc1ccc(NC(=O)Nc2cc(C(C)(C)C)nn2-c2ccccc2)cc1 [GSK1014915],5.89
5,COC(=O)c1c(-c2ccccc2)c2cc(C(=O)O)ccc2c(=O)n1Cc1ccccc1,6.80
6,Cc1ccc(NC(=O)Nc2cccc(Cl)c2)cc1-c1ccc(C(=O)Nc2ccncc2)cc1 [GSK1398468],7.12
7,CC(=O)Nc1nc2cnc(Nc3cc(NC(=O)c4cccc(CCC#N)c4)ccc3C)nc2s1,< 5.00
8,COC(=O)c1c(-c2ccccc2)c2cc(OC)ccc2c(=O)n1Cc1ccccc1,6.55
